# In PubChem BioAssay (NCATS):
# Inconclusive results are not listed. Activity calls are given as the source filed them. The call rests on the fitted dose curve; in most records, active means well fitted inhibition curve with a large enough effect in the repeat runs; inconclusive means weak or mixed curves; inactive means no such curve, though single readings can be large or run the other way.
# Target: Cytochrome P450 2C9 (Homo sapiens) (UniProt P11712)
# Assay: Cytochrome P450 family 2 subfamily C member 9 (CYP2C9) small molecule antagonists: luciferase biochemical (cell-free) qHTS assay (AID 1645842); further: nearly all actives have a fitted effect of over 55% in size
# Settings: P450-Glo CYP2C9 enzyme assay, luciferin luminescence; series mostly up to 57.4 µM
# How it was run: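 Luminescence, after 20 min with luciferin detection reagent, reflected CYP2C9 turnover during a 1 h NADPH-driven reaction at 37C. Enzyme-substrate mix contained 0.4% bovine serum albumin and was preincubated with compound 10 min at room temperature.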
# Potency means the concentration at half of the fitted maximal effect.
# Cytochrome P450 2C9 (Homo sapiens), sequence (P11712 whole entry, looked up): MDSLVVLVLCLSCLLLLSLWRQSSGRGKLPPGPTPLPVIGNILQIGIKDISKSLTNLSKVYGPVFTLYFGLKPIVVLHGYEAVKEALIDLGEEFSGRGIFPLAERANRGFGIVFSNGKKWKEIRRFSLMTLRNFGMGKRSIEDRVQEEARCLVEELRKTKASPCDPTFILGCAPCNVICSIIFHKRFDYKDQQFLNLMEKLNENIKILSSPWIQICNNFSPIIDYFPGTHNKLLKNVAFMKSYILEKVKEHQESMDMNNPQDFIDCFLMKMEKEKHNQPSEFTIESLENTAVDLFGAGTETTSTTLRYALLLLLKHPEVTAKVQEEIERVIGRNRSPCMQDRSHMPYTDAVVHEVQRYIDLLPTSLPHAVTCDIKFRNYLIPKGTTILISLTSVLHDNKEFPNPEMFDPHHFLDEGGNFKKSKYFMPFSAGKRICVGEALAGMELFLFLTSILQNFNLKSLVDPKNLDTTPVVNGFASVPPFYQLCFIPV
row,Structure (SMILES),Potency
1,CC(C)c1ccc(-c2cc(=O)c3ccccc3o2)cc1,5.35 µM (active)
2,Fc1ccc(-n2cc(CCCCN3CCC4(CC3)OCc3ccccc34)c3ccccc32)cc1,2.39 µM (active)
3,CC(C)CCNC(=O)c1ccc2c(c1)nc(Nc1n[nH]c3ccc(-c4ccccc4OC(F)(F)F)cc13)n2C1CCC(O)CC1 (stereo not drawn),9.52 µM (active)
4,COc1cc(N2CCC(N)CC2)ccc1Nc1ncc(Cl)c(-c2c[nH]c3ccccc23)n1,3.01 µM (active)
5,COc1cccc(OCCCN)c1-c1cc(Nc2cnc(C#N)cn2)n[nH]1,inactive
6,O=C(NCc1ccccc1)c1ccc2c(=O)n(-c3cccc(C(F)(F)F)c3)c(=S)[nH]c2c1,10.7 µM (active)
7,CN[C@H]1CC[C@@H](c2ccc(Cl)c(Cl)c2)c2ccccc21,15.5 µM (active)
8,CN(C)C(=O)Nc1cc(-c2ccccc2)ccc1N(C)C,15.1 µM (active)
9,Cc1ccc(C(=O)Nc2ccc(CN3CCN(C)CC3)c(C(F)(F)F)c2)cc1C#Cc1cnc2[nH]ncc2c1,4.77 µM (active)
10,CC(C)NC(=O)COc1cccc(-c2nc(Nc3ccc4[nH]ncc4c3)c3ccccc3n2)c1,0.19 µM (active)
11,COc1cc2c(Nc3cc(F)c(Cl)c(Cl)c3)ncnc2cc1OCC1CCCN(C)CCC1,19 µM (active)
12,CN1CCC(NC(=O)c2cc(-c3c(O)cc(O)cc3Oc3ccc([N+](=O)[O-])cc3)on2)CC1,12 µM (active)
13,O=C(Nc1ccc(-n2nc(C(F)(F)F)cc2C(F)(F)F)cc1)c1ccncc1F,26.8 µM (active)
14,COc1ccc2nc(-c3cc(OC)c(OC)c(OC)c3)cc(C(=O)NCC(=O)Nc3ccc(C(C)=O)cc3)c2c1,7.56 µM (active)
15,O=C(Nc1ccccc1)c1ccc(Nc2nnc(-c3ccc(O)cc3)c3ccccc23)cc1,6.01 µM (active)
16,CNCc1cc(-c2ccccc2F)n(S(=O)(=O)c2cccnc2)c1,inactive
17,COc1ccc(NC(=O)c2ccc(-c3ccc(C(=N)N)cc3C)cc2)cc1N1CCN(C)CC1,inactive
18,COC(=O)c1ccc2c(c1)nc(NC(=O)c1ccccc1)n2CCCc1ccccc1,23.9 µM (active)
19,COc1cc(-c2cn(C3CCc4c(F)cccc4N(CC(F)(F)F)C3=O)nn2)ccc1-n1cnc(C)c1 (stereo not drawn),12 µM (active)

row,Structure (SMILES),Potency
1,COc1cc2ncnc(Oc3ccc(CC(=O)Nc4cnn(C(C)C)c4)cc3)c2cc1OC,13.5 µM (active)
2,C=C(C)[C@@H]1CC=C(COC(=O)NC(=O)c2ncn3c(=O)n(C)nnc23)CC1,inactive
3,Cc1nc(C(=O)N2CCC[C@H]2Cc2nnc(-c3ccccc3)o2)c(-c2ccccc2F)s1,10.7 µM (active)
4,O=S(=O)(Cc1ccccc1)Nc1ccc(-c2ccc3c(cnn3-c3ccc(F)cc3)c2)c(C(F)(F)F)c1,6.01 µM (active)
5,Cc1ccc(NC(=O)N2CCN(c3nc(N)nc4sc(-c5cccnc5)nc34)CC2)cc1,3.01 µM (active)
6,CC(=O)NCc1cccc(OC[C@@H](O)CNCCc2ccc(NS(=O)(=O)c3ccccc3)cc2)c1,0.674 µM (active)
7,COc1ccc2cc3c(NC(=O)c4ccco4)nn(C)c3nc2c1,15.1 µM (active)
8,CCN(c1cc(-c2ccc(CN3CCOCC3)cc2)cc(C(=O)NCc2c(C)cc(C)[nH]c2=O)c1C)C1CCOCC1,3.38 µM (active)
9,Cc1[nH]c(/C=C2\C(=O)Nc3cc(-c4ccccc4)ccc32)c(C)c1CCC(=O)O,12 µM (active)
10,FC(F)(F)c1ccccc1-c1cc(C(F)(F)F)c2nc(C3=NOC4(CCCCC4)C3)[nH]c2c1,inactive
11,OC(CC1c2ccccc2-c2cncn21)C1CCCCC1 (stereo not drawn),2.68 µM (active)
12,O=c1cc(N2CCN(c3cccc(C(F)(F)F)c3)CC2)[nH]c(=O)n1C1CCCCC1,3.01 µM (active)
13,O=C(NC1CCC1)c1ccc(C#Cc2cccc(F)c2)nc1,inactive
14,CC(C)(O)c1ccc2c(c1)ncn2-c1cccc(-c2ccccc2C#N)c1,2.13 µM (active)
15,O=C(O)c1cc(N(Cc2ccc(C3CCCCC3)cc2)C(=O)c2ccc(Oc3ccccc3)cc2)ccc1O,23.9 µM (active)
16,CCO[C@H]1CN(C2CCC(O)(c3ccc4c(c3)OCO4)CC2)C[C@@H]1NC(=O)CNC(=O)c1cccc(C(F)(F)F)c1 (stereo partly drawn),12 µM (active)
17,N#Cc1ccc(Nc2nc(-c3ccc(O)cc3O)cs2)cc1C(F)(F)F,1.69 µM (active)
18,NCCOc1cc(C(=O)Nc2cc(OCCN)c3ccccc3n2)nc(C(=O)Nc2cc(OCCN)c3ccccc3n2)c1,inactive
19,COc1ccc(N(C(=O)Nc2c(C)cccc2C)c2cc(Nc3ccc(N4CCN(C)CC4)cc3)ncn2)c(OC)c1,13.5 µM (active)
